Only a selection was taken, and hits are over-represented in it overall.
Tgondii IFNg – blocks Toxoplasma gondii growth in the presence of IFN-gamma | Toxoplasma gondii growth in IFN-gamma-treated host cells; hits give low values | activity change, negative = inhibition, % (test concentration not listed) | 3.8% of 69,000 active | AID 1259416; in the data active = activity change below about -70%, passing the limit was not always enough;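 note: host cells are HeLa cells infected with Toxoplasma gondii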
The depositor's hits bear a star.

CCOc1ccccc1-c1ccccc1NC(=O)c1ccc(-n2nc(C)cc2C)cc1 was read as Tgondii IFNg -101*.
Cc1noc(C)c1CN1CCC(N2CCCC2)CC1C(=O)O (stereo not given) was read as Tgondii IFNg -9.
`CN(C)S(=O)(=O)c1ccc2c(c1)cc(C(=O)NCCCN1CCCC1)n2Cc1ccccc1` gave Tgondii IFNg -96*.
CCCN1C(=O)CCc2cc(NC(=O)c3cccc(C#N)c3)ccc21 was read as Tgondii IFNg -17.
For C[C@H]1CCCCO[C@H](CN(C)C(=O)C2CCCCC2)[C@@H](C)CN([C@@H](C)CO)C(=O)c2cc(NS(=O)(=O)c3ccccc3)ccc2O1 the results were Tgondii IFNg -33.
For COc1ccc2c3c(n(C)c2c1)[C@@H](CO)N(C(C)=O)CC31CCN(C(=O)c2cnccn2)CC1 the results were Tgondii IFNg 368.
Screening COc1ccc(NC(=O)C2CC(=O)c3ccccc32)c(NC(=O)C(C)C)c1 (stereo not given) returned Tgondii IFNg -1.
Screening O=C1c2cccc(O)c2C(=O)c2c(O)cc(CO)cc21 returned Tgondii IFNg -62.
`O=C(c1cn[nH]n1)N(CCCn1ccnc1)Cc1ccncc1` gave Tgondii IFNg -2.
Screening CN1CCOCC2(CCCN(C(=O)c3ccc4nc[nH]c4c3)C2)C1 (stereo not given) returned Tgondii IFNg 18.
For Cc1ccccc1CNC(=O)c1cc2cc(S(=O)(=O)N(C)C)ccc2n1Cc1ccncc1 the results were Tgondii IFNg 9.
Screening O=c1cc(C(F)(F)F)nc(Nc2nc(-c3ccccc3)c3cc(Cl)ccc3n2)[nH]1 returned Tgondii IFNg -15.
For C=CCN1CC2CN(c3ncc(F)cn3)CCC2(c2ccccc2)C1 (stereo not given) the results were Tgondii IFNg -53.
`CC(NCCc1ccc(O)cc1)C(O)c1ccc(O)cc1` (stereo not given) gave Tgondii IFNg -3.
`OC1CCN(c2ccnc(-c3cc4ccccc4o3)n2)C1` (stereo not given) gave Tgondii IFNg 107.
`COC(=O)C[C@H]1CC[C@@H]2[C@@H](COc3ccc(NC(=O)Nc4cccc(C#N)c4)cc3C(=O)N2C)O1` gave Tgondii IFNg -79*.
For CCN1C(=O)CCc2cc(C(=O)N3CCOCC3)ccc21 the results were Tgondii IFNg 12.
`Cc1ccc(S(=O)(=O)Nc2ccc3c(c2)CCC(=O)N3CC(C)C)cc1Cl` gave Tgondii IFNg -93*.
For O=C(Nc1nnc(SCc2ccccc2)s1)C1COc2ccccc2C1 (stereo not given) the results were Tgondii IFNg -83*.
Screening Cc1nn(C)cc1C(=O)N1CCCC(N(C)S(=O)(=O)c2cccc(F)c2)CC1 (stereo not given) returned Tgondii IFNg 19.
Screening O=C(CCCN1C(=O)c2cccc3cccc(c23)C1=O)OCc1ccc2c(c1)OCO2 returned Tgondii IFNg -1.
`COc1cc2c(cc1OC)CN(CC(=O)NC(C)c1cn(C)nc1C)CC2` (stereo not given) gave Tgondii IFNg 2.
`Cc1ccc2nc(NC(=O)C(C)(C)C)[nH]c(=O)c2c1` gave Tgondii IFNg 239.
`CCN(CC)c1ncnc2c1cnn2CC(=O)NCc1ccc(OC)cc1` gave Tgondii IFNg -99*.
Screening CN(C)S(=O)(=O)N1CC[C@@H](c2ccc3ccccc3c2)[C@H](O)C1 returned Tgondii IFNg 2.
`O=C(NCc1ccco1)N1CCC2(CC1)Nc1cccnc1NC2=NCc1ccccc1` gave Tgondii IFNg -52.
Cc1ccc(/C=N/NC(=O)c2ccccc2Oc2ccccc2)o1 was read as Tgondii IFNg 5.
For COc1cccc(-c2nc(Cn3nnc(C(=O)Nc4cc(C)cc(C)c4)c3C)c(C)o2)c1OC the results were Tgondii IFNg -105*.
`CCOc1ccccc1NC(=O)c1nnn(Cc2nc(-c3ccc(OC(C)C)cc3)oc2C)c1C` gave Tgondii IFNg 33.
Cc1cc(F)ccc1NS(=O)(=O)c1cc2c3c(c1)CCN3C(=O)CC2 was read as Tgondii IFNg -45.
Screening COc1ccc(CN(C)C[C@@H]2OCCCC[C@@H](C)Oc3ccc(NC(=O)C4CCCCC4)cc3C(=O)N([C@@H](C)CO)C[C@H]2C)cc1 returned Tgondii IFNg -3.
For COc1ccc(-c2nc3c(s2)CN(S(=O)(=O)c2cc(C)cc(C)c2)CC3)cc1OC the results were Tgondii IFNg -125*.

Assay outcomes (PubChem BioAssay)
